Data: PubChem BioAssay (NCI)
This is part of a sample that, as a whole, favours compounds with a hit. Of some 79,000 tested, about 15% had one in any assay. Calls of active or inactive are those of the source. Cut-off read from the data, not from the text of the source: active = growth inhibition above about 70%; inactive = the rest.

How the values were obtained:
[1] = NCI Yeast Anticancer Drug Screen. Data for the rad52 strain (AID 147);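 note: 0% = growth of vehicle-treated control cultures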; details: S. cerevisiae rad52 mutant growth inhibition, stronger effect = higher value
In short: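 Compounds are applied to a genetically defined yeast strain lacking normal DNA damage repair, and inhibition of growth is expressed relative to cultures given vehicle only.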

[2] = NCI Yeast Anticancer Drug Screen. Data for the wt1 strain (AID 149);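 note: 0% = growth of vehicle-treated wt1 cultures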; details: S. cerevisiae wt1 strain (SPY 50644) growth inhibition, stronger effect = higher value
In short: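 Readout: yeast growth inhibition, normalised to vehicle controls, in the wt1 strain exposed to test compounds.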

[3] = NCI Yeast Anticancer Drug Screen. Data for the rad50EPP+ strain (AID 151);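 note: 0% = growth of vehicle-treated control cultures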; details: S. cerevisiae rad50 mutant strain, stronger effect = higher value
In short: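 Compounds were applied to the rad50EPP+ yeast strain, which bears a defined DNA repair alteration, and growth inhibition was determined relative to vehicle-treated cultures.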

[4] = NCI Yeast Anticancer Drug Screen. Data for the mgt1 strain (AID 153); details: S. cerevisiae mgt1 mutant growth inhibition, stronger effect = higher value
In short: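 Strain: mgt1 yeast, one of a set carrying defined DNA damage repair or cell cycle control alterations. Compound-treated growth compared with vehicle.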

[5] = NCI Yeast Anticancer Drug Screen. Data for the rad50 strain (AID 155);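 note: 0% = growth of vehicle-only cultures of the same strain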; details: S. cerevisiae rad50 strain growth inhibition, stronger effect = higher value
In short: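 Compounds were tested on a yeast strain with an engineered DNA damage repair alteration; the reported value is growth inhibition normalised to vehicle treatment.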

[6] = NCI Yeast Anticancer Drug Screen. Data for the mec2-1 strain (AID 157); details: S. cerevisiae mec2-1 strain, stronger effect = higher value
In short: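 Strain: mec2-1 (DNA repair/cell cycle alteration). Compound exposure, then growth measured; inhibition expressed relative to vehicle.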

[7] = NCI Yeast Anticancer Drug Screen. Data for the rad14 strain (AID 159);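 note: 0% = growth of vehicle-treated control cultures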; details: S. cerevisiae rad14 strain growth inhibition, stronger effect = higher value
In short: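 Compound-treated yeast with a defined DNA-repair lesion; growth inhibition normalised to vehicle-treated cultures.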

[8] = NCI Yeast Anticancer Drug Screen. Data for the sgs1 mgt1 strain (AID 161);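 note: 0% = growth of cultures given vehicle only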; details: S. cerevisiae sgs1 mgt1 strain, stronger effect = higher value
In short: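 Inhibition of yeast growth, normalised to vehicle-treated controls, is reported for a strain bearing genetic alterations in DNA damage repair.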

[9] = NCI Yeast Anticancer Drug Screen. Data for the CLN2oe strain (AID 163);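 note: 0% = growth of vehicle-only control cultures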; details: S. cerevisiae CLN2oe strain, stronger effect = higher value
In short: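 Growth of a genetically modified yeast strain is measured after compound exposure and compared with cultures given vehicle alone.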

[10] = NCI Yeast Anticancer Drug Screen. Data for the cln2 rad14 strain (AID 165);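 note: 0% = growth equal to vehicle treated cultures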; details: S. cerevisiae cln2 rad14 strain, stronger effect = higher value
In short: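 Compounds are applied to the cln2 rad14 yeast strain, and growth is then compared with that of vehicle-treated cultures to give inhibition.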

[11] = NCI Yeast Anticancer Drug Screen. Data for the bub3 strain (AID 167); details: S. cerevisiae bub3 mutant strain, stronger effect = higher value
In short: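 Growth of a checkpoint-deficient yeast mutant is measured after compound exposure. Values represent inhibition relative to vehicle.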

[12] = NCI Yeast Anticancer Drug Screen. Data for the wt2 strain (AID 169);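 note: 0% = growth of vehicle-treated yeast cultures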; details: S. cerevisiae wt2 strain growth inhibition, stronger effect = higher value
In short: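 This strain belongs to a panel of yeast strains with defined genetic alterations in DNA damage repair or cell cycle control. Compounds are applied, and growth inhibition is measured against vehicle-treated cultures.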

[13] = NCI Yeast Anticancer Drug Screen. Data for the mlh1 strain (AID 171);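 note: 0% = growth of vehicle-treated control cultures of the same strain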; details: S. cerevisiae mlh1 strain growth inhibition, stronger effect = higher value
In short: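 Growth of the mutant yeast strain after compound exposure, expressed as inhibition relative to vehicle-only controls.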

[14] = NCI Yeast Anticancer Drug Screen. Data for the sgs1 strain (AID 173);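 note: 0% = growth of vehicle-only control cultures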; details: S. cerevisiae sgs1 mutant, stronger effect = higher value
In short: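 Growth of a yeast strain bearing a defined genetic alteration is measured after compound treatment. Inhibition is expressed relative to vehicle-only controls.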

[15] = NCI Yeast Anticancer Drug Screen. Data for the mlh1 rad18 strain (AID 175); details: S. cerevisiae mlh1 rad18 strain growth inhibition, stronger effect = higher value
In short: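 Read-out is yeast growth inhibition, calculated against vehicle-only controls. The compound was applied to a strain engineered with DNA damage repair alterations.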

[16] = NCI Yeast Anticancer Drug Screen. Data for the rad18 strain (AID 177); details: S. cerevisiae rad18 mutant growth inhibition, stronger effect = higher value
In short: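 Growth of the mutant yeast strain after compound exposure, normalised to vehicle-only cultures.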

[17] = at 5.0 µM (retest, dose inferred, filed as 0.5)
[18] = at 50.0 µM (retest, dose inferred, filed as 5.0)

Measured: growth inhibition

Cc1c2cc[n+](Cc3ccc(I)cc3)cc2c(C)c2c1[nH]c1ccccc12
inactive: [1]; at 1.2 µM 39% | [1]; at 3.7 µM 36% | [2]; at 1.2 µM 10% | [2]; at 3.7 µM 8% | [3]; at 1.2 µM 30% | [3]; at 3.7 µM 29% | [3]; at 11.0 µM 34% | [4]; at 1.2 µM 9% | [4]; at 3.7 µM -1% | [5]; at 1.2 µM 18% | [5]; at 3.7 µM 12% | [5]; [17] 5% | [6]; at 1.2 µM 19% | [6]; at 3.7 µM 8% | [6]; [17] 33% | [7]; at 1.2 µM 12% | [7]; at 3.7 µM 0% | [9]; at 1.2 µM 14% | [9]; at 3.7 µM 19% | [10]; [17] 17% | [11]; at 1.2 µM 18% | [11]; at 3.7 µM 18% | [11]; [17] 55% | [12]; at 1.2 µM -21% | [12]; at 3.7 µM -24% | [13]; at 1.2 µM 35% | [13]; at 3.7 µM 35% | [14]; at 1.2 µM 42% | [14]; at 3.7 µM 27% | [15]; [17] 35% | [16]; at 1.2 µM 40% | [16]; at 3.7 µM 31%
active: [1]; at 11.0 µM 96% | [1]; at 33.0 µM 98% | [1]; at 100.0 µM 95% | [2]; at 11.0 µM 89% | [2]; at 33.0 µM 98% | [2]; at 100.0 µM 97% | [3]; at 33.0 µM 90% | [3]; at 100.0 µM 96% | [4]; at 11.0 µM 90% | [4]; at 33.0 µM 97% | [4]; at 100.0 µM 96% | [5]; at 11.0 µM 96% | [5]; at 33.0 µM 95% | [5]; [18] 93% | [5]; at 50.0 µM 85.5% | [5]; at 100.0 µM 89% | [6]; at 11.0 µM 96% | [6]; at 33.0 µM 97% | [6]; [18] 95% | [6]; at 50.0 µM 87.2% | [6]; at 100.0 µM 95% | [7]; at 11.0 µM 94% | [7]; at 33.0 µM 97% | [7]; at 100.0 µM 96% | [8]; [17] 74% | [8]; [18] 94% | [8]; at 50.0 µM 85.8% | [9]; at 11.0 µM 92% | [9]; at 33.0 µM 97% | [9]; at 100.0 µM 94% | [10]; [18] 94% | [10]; at 50.0 µM 86% | [11]; at 11.0 µM 97% | [11]; at 33.0 µM 96% | [11]; [18] 94% | [11]; at 50.0 µM 83.3% | [11]; at 100.0 µM 89% | [12]; at 11.0 µM 87% | [12]; at 33.0 µM 97% | [12]; at 100.0 µM 96% | [13]; at 11.0 µM 95% | [13]; at 33.0 µM 97% | [13]; at 100.0 µM 96% | [14]; at 11.0 µM 96% | [14]; at 33.0 µM 97% | [14]; at 100.0 µM 96% | [15]; [18] 94% | [15]; at 50.0 µM 89.8% | [16]; at 11.0 µM 97% | [16]; at 33.0 µM 96% | [16]; at 100.0 µM 93%
